TROY NFkB inh = inhibitors of TROY-dependent NF-kB signaling. 360,000 compounds, 0.98% hits. Q293 LMP1-TROYcd NF-kB luciferase reporter, 4 h. inhibition, % at 10 µM;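 active = compounds whose plate-normalised and pattern-corrected inhibition of the luciferase reporter signal at the single screening dose is 50% or more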
EBV LMP1 NFkB = Epstein-Barr LMP1 NF-kappaB reporter inhibition; LMP1-induced NF-kappaB luciferase reporter cells, luminescence; 350,000 compounds, 0.69% hits; inhibition, % at 12.5 µM; AID 504558; in the data active = inhibition above about 41%;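 also: 0% = neutral control wells and 100% = reference inhibitor control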
MITF TRPM1 inh = reduces MITF-dependent TRPM1 promoter luciferase signal. AID 488899. 330,000 compounds, 0.83% hits. SK-MEL-5 TRPM1 promoter luciferase, 24 h. inhibition, % at 12.5 µM;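 active = mean inhibition across replicates of 60% or more, whatever share of single replicates reaches that level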
HIF-2a block = blocks HIF-2a reporter activity; 360,000 compounds, 0.72% hits; 786-0 RCC cells HIF-2a reporter, luciferase luminescence, overnight; inhibition, % at 18.8 µM; AID 624352;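 active = inhibition of the luminescence signal of 40% or more relative to plate controls, in a single-dose primary screen at 18.75 µM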
Peg3 promoter = inhibitors of Peg3 promoter; HeLa PEG-Prom luciferase reporter, luminescence, overnight; inhibition, % at 20 µM; 360,000 compounds, 1.7% hits;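 active = inhibition of at least 50% at 20 µM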
TWEAK Fn14 block = inhibitors of TWEAK-Fn14 interaction signaling. inhibition, % at 10 µM. TWEAK-stimulated Fn14 reporter cells, luciferase luminescence, 8 h. 360,000 compounds, 2% hits; in the data active = inhibition above about 50%
* hit, by the source's call; i = inactive; / = no result given; ! = repeats disagree. Hits are enriched below; roughly 4% of the tested compounds scored in any of these assays.

SMILES	TROY NFkB inh	EBV LMP1 NFkB	MITF TRPM1 inh	HIF-2a block	Peg3 promoter	TWEAK Fn14 block
N#CCC(=O)Nc1ccc(C(=O)OCC(=O)C23CC4CC(CC(C4)C2)C3)cc1	-13	-5	-1	-3	-48	3
Cc1nc(SCc2nc3cc(Cl)c(F)cc3[nH]2)c2oc3ccccc3c2n1	6	19	14	-1	39	53*
CCOc1cc(CNc2ccc(N3CCOCC3)cc2)cc(Br)c1OCC	24	6	12	26	15	18
COc1cc(OC)cc(C2=Cc3ccccc3C(CC(C)=O)N2c2ccc(C#CC3(O)CCCCC3)cc2)c1 (stereo not given)	36	/	/	11	/	52*
COc1ccc(-c2c[n+]3c(n2-c2ccccc2)CCCCC3)cc1	21	4	26	12	14	18
CCc1ccc2cc(F)cc(F)c2n1	10	/	/	4	-2	0
Nc1cc(C(F)(F)F)cc2c1SCC(=O)N2	15	4	6	11	-9	6
O=c1oc2ccc(Br)cc2cc1S(=O)(=O)c1ccc(F)cc1	17	3	9	-21	50*	91*
CCOc1ccc(OCc2cccc(C(=O)N3CCCC3)c2)cc1	-61	54*	29	-36	-145	-6
Cn1cc(C(=O)c2ccc(Cl)cc2)cc1-c1nc2ccccc2n1C	57*	1	9	4	20	52*
COc1ccc(C2=Nn3c(nnc3-c3ccccc3OC)SC2)cc1OC1CCOC1 (stereo not given)	38	24	63*	36	6	6
CCOc1ccc(Cn2nnc(-c3ccc(S(C)(=O)=O)cc3)n2)cc1OCC	-10	16	-3	8	6	0
COc1cccc(/C=N/NC(=S)Nc2cccc(C(=O)O)c2)c1O	-34	-1	43	26	-13	-1
COc1ccc(-c2c(C)nc3c(-c4ccccn4)cnn3c2N)cc1	59*	-71	/	-219	-154	56*
CC(=O)NC(c1ccccc1)c1nc(-c2ccc(C)c(C)c2)cs1 (stereo not given)	-10	/	/	-54	8	-11
Cc1cc(/C=N/NC(=O)c2cccc([N+](=O)[O-])c2)c(C)n1-c1ccc(Cl)cc1Cl	/	6	12	-2	24	95*
O=C(Nc1nc(-c2ccc3c(c2)OCCO3)cs1)c1ccc(Br)o1	55*	1	/	-78	-85	28
C=CCS/C(N)=N\N=C\c1c(O)ccc2ccccc12	-61	-25	-60	-272	-304	24
Cc1nn(C)c(=O)n1N(C)c1ncc(C(F)(F)F)cc1Cl	9	-2	-4	14	67*	6
Cn1c(=O)c(C(=O)Nc2ccccn2)c(O)c2ccccc21	30	-7	-15	-44	-79	56*
COc1cccc(-c2nc3ccccc3s2)c1	-25	-33	-11	-189	-195	28
COC(=O)Cn1cnc2c(nnn2-c2ccc(OC)cc2)c1=O	10	8	0	4	7	-1
Cc1occc1-c1nc(-c2ccccn2)no1	3	14	17	-62	-71	62*
CCCCN(C)S(=O)(=O)c1ccc(C(=O)N(CCN(C)C)c2nc3ccc(C)cc3s2)cc1	-26	-2	-14	-62	-62	-7
O=C(/C=C/Nc1ccccc1F)c1cccs1	-14	13	12	-25	-43	64*
SMILES	TROY NFkB inh	EBV LMP1 NFkB	MITF TRPM1 inh	HIF-2a block	Peg3 promoter	TWEAK Fn14 block
O=C(O)CCn1cc(/C=C\C(=O)c2ccc(Cl)cc2)c(-c2cccc(Br)c2)n1	21	-6	-5	25	24	64*
Brc1ccc2ncnc(Nc3ccc(N4CCOCC4)cc3)c2c1	42	13	11	5	3	59*
COc1ccc(NC(=O)Nc2nnc(CC(=O)Nc3ccccc3)s2)cc1	4	-2	4	1	-5	-26
N#Cc1ccc(NC(=O)COC(=O)c2cccc(S(=O)(=O)N3CCCC3)c2)cc1	-8	0	/	10	5	10
O=C1/C(=C\c2ccccc2)SC(=S)N1CCC(=O)N1CCCCC1CCO (stereo not given)	20	-5	-12	2	16	0
CCOc1cccc2sc(N(CCCN(C)C)C(=O)c3ccc(C(=O)c4ccccc4)cc3)nc12	-22	-11	12	-6	30	92*
N=C1S/C(=C\c2ccc(-c3cccc(Cl)c3)o2)C(=O)N1c1nccs1	-6	22	48	1	104*	90*
O=C(c1c[nH]c2ccccc12)C(Cl)c1ccccc1 (stereo not given)	13	-15	13	-30	10	79*
CCC(C)[C@H](NC(=O)OC(C)(C)C)C(=O)NCC1CCC(C(=O)N[C@@H](Cc2ccccc2)C(=O)O)CC1 (stereo not given in full)	-2	-33	7	9	11	12
COCc1nnc(NC(=O)c2ccc(OC)cc2OC)s1	3	6	-39	-118	-177	14
CC1=C(C(=O)Nc2ccccc2)C(c2ccco2)C(C#N)=C(SCC(=O)Nc2cccc(C)c2C)N1 (stereo not given)	-8	5	16	9	39	32
O=C(N/N=C/c1ccc2cccnc2c1)c1ccco1	32	20	1	-123	-34	52*
O=C(/C=C/c1ccccc1)c1ccc2c3c(cccc13)CC2	25	11	-36	-320	60*	36
COc1ccc(CCN2CC(C(=O)OCC(=O)N(C)CC(=O)Nc3ccccc3Cl)CC2=O)cc1OC (stereo not given)	0	-8	2	8	-8	5
CC(C)C1N(C(N)=S)N=CC1(C)C (stereo not given)	5	6	4	19	19	-12
O=C(Nc1cccc([N+](=O)[O-])c1)Nc1ccc2c(c1)OCCO2	-60	-30	-82	-280	-328	5
O=C(O)CCc1c(C(=O)O)[nH]c2ccccc12	/	6	-3	5	0	69*
Cn1c(CNc2cccc(Cl)c2)nnc1SCC(=O)OC1CCCCC1	10	1	-1	18	14	7
Cc1ccc(NC2=CC(=O)C(=O)c3ccccc32)cc1	-18	-17	95*	-47	-137	16
CCCCCc1ccc(OCCC[n+]2ccccc2)c(CCCCC)c1	47	25	105*	32	107*	67*
CCCSc1nc2c(cnn2-c2ccc(C)cc2)c(=O)[nH]1	4	11	2	17	61*	-22

Assay outcomes (PubChem BioAssay)
